Experimental data from PubChem BioAssay AID1508621 (National Center for Advancing Translational Sciences (NCATS), 2021).
Inconclusive results are not listed. A call without a number means that no potency is given here. The source made the active and inactive calls. The call rests on the fitted dose curve; in most records, active means well fitted inhibition curve with a large enough effect; inconclusive means small, poorly fitted or top-dose-only effect; inactive means no such curve, though single readings can be large or run the other way.

Test: Confirmatory qHTS for Identification of Small Molecule Inhibitors of Huntingtin Promoter Activity; further: nearly all actives have a fitted effect of over 65% in size
Settings: HEK293 HTT promoter firefly luciferase reporter, 24 h; series mostly up to 57.5 µM
Description: Assay Provider: Russell L. Margolis M.D.
Department Neurology, Johns Hopkins University School of Medicine, Baltimore, MD
Huntington's Disease (HD) is a neurodegenerative disorder caused by a CAG repeat expansion in exon 1 of huntingtin (HTT). While there are currently no disease-modifying treatments for HD, recent efforts have focused on development of nucleotide-based therapeutics to lower HTT expression. As an alternative to siRNA or oligonucleotide methods, we hypothesized that suppression of HTT expression might be accomplished by small molecules that either (1) directly decrease HTT expression by suppressing HTT promoter activity or (2) indirectly decrease HTT expression by increasing the promoter activity of HTT-AS, the gene antisense to HTT that appears to inhibit expression of HTT.
We developed and employed a high throughput screen for modifiers of HTT and HTT-AS promoter activity using luminescent reporter HEK293 cells; of the 52,041 compounds tested, we identified 898 replicable hits. We used a rigorous stepwise approach to assess compound toxicity and the capacity of the compounds to specifically lower huntingtin protein in 5 different cell lines, including HEK293 cells, HD lymphoblastoid cells, mouse primary neurons, HD iPSCs differentiated into cortical-like neurons, and HD hESCs. We found no compounds which were able to lower huntingtin without lowering cell viability in all assays, though the potential efficacy of a few compounds at non-toxic doses could not be excluded.
SEQUENCE No. (1, 2, 3, etc.); […] (e.g., Cells, Incubation, Reagent, etc.); VALUE and DESCRIPTION.
1; Reagent; 4 uL; 2,500 Hek293 luciferase reporter cells per wells
3; Compound; 23 nL; Control inhibitor / compound library
5; Reagent; 2.5 uL; Firefly Luc reagent; Dual-Glo Luciferase Reporter Assay System (Promega)
6; Time; 10 min; room temperature incubation
7; Detection; Luminescence; FLuc
NOTES (numbers refer to sequence above)
1; High-throughput screening, measuring luminescence from a Hek293 luciferase reporter, was performed in 1,536 well white-walled tissue-culture treated plates. 2,500 cells were plated in 4 uL of Opti-MEM per well using a Multidrop Combi Reagent Dispenser (ThermoFisher).
2; Assay plates were cultured for 24 hours.
3; Control inhibitor (PTC124; final concentration of 50 uM) and compound library (at final concentrations of 460 nM - 57.5 uM) were added to the assay plate using the Kalypsis Pintool Robotic System equipped with 1536 pinheads.
4; Cells were then incubated for 24 hours at 37C prior to luminescence measurements.
5; In all cases, luminescence was measured using the Dual-Glo Luciferase Reporter Assay System (Promega) following the manufacturer's instructions.
6; Room temperature incubation.
7; Luminescence signal was obtained using the PerkinElmer ViewLux plate reader. Results were normalized to vehicle control (0% activity) and zero RLU (-100% activity).
Potency means the concentration at half of the fitted maximal effect.

| SMILES | Potency |
| --- | --- |
| CNC(=O)N1N=C(c2ccc(N)cc2)c2cc3c(cc2CC1C)OCO3 (stereo not drawn) | inactive |
| CCCCc1ccc(NC(=O)c2cccn(Cc3ccc(Cl)cc3)c2=O)cc1 | inactive |
| COc1ccc(-n2c(/C=C\c3ccccc3F)nc3ccccc3c2=O)cc1OC | inactive |
| CCOc1ccc(NC(=O)c2cccn(Cc3cccc(Cl)c3)c2=O)cc1 | inactive |
| O=C(N[C@H]1CN2CCC1CC2)c1ccc(Cl)cc1 | inactive |
| CCN(CC)C(=O)N[C@@H]1C=C2c3cccc4[nH]cc(c34)C[C@@H]2N(C)C1 | inactive |
| Cc1cccc(-n2c(/C=C\c3cccc(Br)c3)nc3ccccc3c2=O)c1 | inactive |
| Cc1ccccc1Cn1cccc(C(=O)Nc2nc3ccccc3s2)c1=O | 12 µM (active) |
| O=c1c2ccccc2nc(/C=C/c2cccc3ccccc23)n1-c1ccccc1Cl | inactive |
| Nc1c(C(=O)Nc2ccc(Cl)c(C(F)(F)F)c2)sc2nc3c(cc12)N1CCC3CC1 | 12 µM (active) |
| Cc1ccc(-n2c(/C=C/c3ccc(Br)s3)nc3ccccc3c2=O)cc1 | inactive |
| CC(C)N[C@@H]1CCn2c(=O)[nH]c3cccc(c32)[C@@H]1O | inactive |
| CC(C)(O)C=CC(=O)[C@](C)(O)[C@H]1[C@H](O)C[C@]2(C)[C@@H]3CC=C4[C@@H](C=C(O)C(=O)C4(C)C)[C@]3(C)C(=O)C[C@@]12C | 0.757 µM (active) |
